Outcome and AC50 data for 40 compounds are collected here from PubChem BioAssay (EPA / NIEHS).

The source made the active and inactive calls. The calls were made as follows: active = hit-call score of the fitted dose curve at least 0.9, where 1 is the maximum; inactive = score below 0.9.

As a reminder, the AC50 is the concentration giving half of the maximal activity seen.

Chain of Nuclear respiratory factor 1 (Homo sapiens) (Q16656 whole entry, looked up): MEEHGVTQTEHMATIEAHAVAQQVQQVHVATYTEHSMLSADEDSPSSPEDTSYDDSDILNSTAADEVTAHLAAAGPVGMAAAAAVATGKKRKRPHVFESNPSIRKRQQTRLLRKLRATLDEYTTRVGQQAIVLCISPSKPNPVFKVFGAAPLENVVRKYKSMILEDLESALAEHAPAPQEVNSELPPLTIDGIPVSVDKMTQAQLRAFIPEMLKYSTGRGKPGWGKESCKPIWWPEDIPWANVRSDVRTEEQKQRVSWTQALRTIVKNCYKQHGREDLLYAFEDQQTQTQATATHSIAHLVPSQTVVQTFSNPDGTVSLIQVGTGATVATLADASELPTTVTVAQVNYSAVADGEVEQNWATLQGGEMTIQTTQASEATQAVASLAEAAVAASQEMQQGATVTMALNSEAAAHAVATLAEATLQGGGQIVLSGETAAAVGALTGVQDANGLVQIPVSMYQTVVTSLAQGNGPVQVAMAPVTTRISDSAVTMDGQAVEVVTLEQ

This test concerns the target Nuclear respiratory factor 1 (Homo sapiens) (UniProt Q16656). In words: ATG_NRF1_CIS: Attagene CIS-FACTORIAL HepG2 Assay for human Nuclear Respiratory Factor 1 (NRF1) Orphan Gene (AID 2282987). The note with it: HepG2 NRF1 cis-element reporter, Attagene multiplex; actives raise or lower the signal. The procedure: ATG_CIS is a cell-based, multiplexed-readout assay that uses HepG2, a human liver cell line, with measurements taken at 24 hours after chemical dosing in a 24-well plate.ATG_NRF1_CIS is one of 52 assay component(s) measured or calculated from the ATG_CIS assay. It is designed to make measurements of mRNA induction, a form of inducible reporter, as detected with fluorescence intensity signals by Reverse transcription polymerase chain reaction (RT-PCR) and Capillary electrophoresis technology.Data from the assay component ATG_NRF1_CIS was analyzed into 1 assay endpoint. This assay endpoint, ATG_NRF1_CIS, was analyzed with bidirectional fitting relative to DMSO as the negative control and baseline of activity. Using a type of inducible reporter, measures of mRNA for gain or loss-of-signal activity can be used to understand the reporter gene at the transcription factor-level as they relate to the gene NRF1. Furthermore, this assay endpoint can be referred to as a primary readout, because this assay has produced multiple assay endpoints where this one serves a reporter gene function. To generalize the intended target to other relatable targets, this assay endpoint is annotated to the dna binding intended target family, where the subfamily is nuclear respiratory factors.
Human liver HepG2 cells are transiently transfected with multiple reporter transcription units (MRTUs) in 6-well plates using FuGene 6 reagent (Roche; 3 ml FuGene/1 mg DNA). The MRTU constructs are regulated by a cis-regulating element (promoter). […] A major difference between the CIS and TRANS system is that in CIS activities of endogenous TFs are measured, whereas the TRANS assay evaluates changes in activities of exogenous, chimeric NR-Gal4 proteins. […] At the end of 24 hour incubation, total RNA was isolated using TriZol reagent (Invitrogen). The isolated RNA is then reverse-transcribed using oligo(dT) primer and Mo-MLV reverse transcriptase (Invitrogen) with DNAse I (Ambion) treatment for 30 min. The one-tenth of the produced cDNA was amplified by PCR using Taq DNA polymerase (Invitrogen) and two reporter sequence-specific primers. The PCR products were fluorescently labeled by primer extension with 6-arboxyfluorescein (6-FAM) 5'-labeled reporter sequence-specific primer (2 min at 95 C, 20 s at 68 C and 10 min at 72 C) and these products were digested with 5U of HpaI (New England Biolabs) for 2h at 37 C. The fragments were purified using Qiaquick PCR columns (Qiagen), analyzed on an ABI 3130xL genetic analyzer (Applied Biosystems) with peak positions identified by using a set of X-rhodamine (ROX)-labeled MapMarker1000 molecular weight standards (BioVentures). The raw capillary electrophoresis data was processed using Attagraph software (Attagene).
For the compound `O=C(O)C(F)(F)C(F)(F)C(F)(F)C(F)(F)C(F)(F)C(F)(F)F`, the compound was called inactive.

In the case of `CC(=O)C(Cl)C(=O)N(C)C` (stereo not given), the result was inactive.

On to `CCC(=O)C(CC(C)N(C)C)(c1ccccc1)c1ccccc1` (stereo not given), for which the compound was classed as inactive.

As for `c1cc[c]([Hg][c]2ccccc2)cc1`, the outcome was inactive.

In the case of `C[C@H]1O[C@@H](O[C@H]2[C@@H](O)C[C@H](O[C@H]3[C@@H](O)C[C@H](O[C@H]4CC[C@@]5(C)[C@H](CC[C@@H]6[C@@H]5CC[C@]5(C)[C@@H](C7=CC(=O)OC7)CC[C@]65O)C4)O[C@@H]3C)O[C@@H]2C)C[C@H](O)[C@@H]1O`, the outcome was inactive.

In the case of `Cc1cc(Cl)ccc1O[C@H](C)C(=O)O`, the compound was classed as inactive.

For `CCC(=O)c1ccccc1`, the outcome was inactive.

As for `C(=NC1CCCCC1)=NC1CCCCC1`, the compound was called inactive.

On to `CCNc1nc(NC(C)(C)C)nc(SC)n1`, for which the result was inactive.

With `N#CCCO`, the outcome was inactive.

Take `COc1ccc(C=O)cc1`: the call was inactive.

Regarding `CCOC(=O)Nc1cccc(OC(=O)Nc2ccccc2)c1`, the result was inactive.

With `O=[N+]([O-])c1ccc(O)c([N+](=O)[O-])c1`, the outcome was inactive.

As to `ClCc1ccccn1`, the call was inactive.

Regarding `Nc1cccc2ccccc12`, the call was inactive.

As for `CCN1CCC2(CC1)COc1cc3c(cc12)N(C(=O)c1ccc(-c2ccc(-c4nnc(C)o4)cc2C)cc1)CC3`, the compound was classed as inactive.

As for `NC(=S)Nc1ccccc1`, the compound was called inactive.

With `NC(=O)O`, the compound was classed as inactive.

On to `CCC[CH2][Sn]([CH2]CCC)([CH2]CCC)[O]C(=O)c1ccccc1`, for which the call was inactive.

`COc1cccc(C=O)c1`: the compound was called inactive.

On to `O=C1CCCN1`, for which the call was inactive.

Turning to `N#Cc1ccccn1`, the result was inactive.

`Nc1ccc(Cl)cc1C(=O)c1ccccc1`: the outcome was inactive.

With `COP(=S)(OC)Oc1ccc(S(=O)(=O)N(C)C)cc1`, the call was inactive.

In the case of `CCOP(=S)(OCC)Oc1nc(Cl)c(Cl)cc1Cl`, the outcome was inactive.

Regarding `C=C(C)C(=O)[O][Sn]([CH2]CCC)([CH2]CCC)[CH2]CCC`, the compound was called inactive.

Consider `C=CC(=O)N(C)C`, for which the call was inactive.

As for `C[C@@H](Oc1ccc(Cl)cc1Cl)C(=O)O`, the compound was called inactive.

Consider `CCSC(C)CC1CC(=O)C(C(CC)=NOC/C=C/Cl)=C(O)C1` (stereo not given), for which the compound was classed as inactive.

In the case of `CNC`, the outcome was inactive.

Turning to `CC12CC1(C)C(=O)N(c1cc(Cl)cc(Cl)c1)C2=O` (stereo not given), the call was inactive.

Turning to `CCOC(=O)CP(=O)(OCC)OCC`, the compound was classed as inactive.

In the case of `Cc1ccccc1C(=O)Nc1cccc(OC(C)C)c1`, the result was inactive.

In the case of `O=C/C=C/c1ccccc1`, the outcome was inactive.

Turning to `O=C1C2(Cl)C3(Cl)C4(Cl)C(Cl)(Cl)C5(Cl)C3(Cl)C1(Cl)C5(Cl)C24Cl` (stereo not given), the call was inactive.

For the compound `COC(=O)c1sccc1S(=O)(=O)NC(=O)Nc1nc(C)nc(OC)n1`, the outcome was inactive.

Regarding `CC(=[OH+])/C=C(/C)[O-].CC(=[OH+])/C=C(/C)[O-].CC(=[OH+])/C=C(/C)[O-].[Fe]`, the call was inactive.

Turning to `NNC(=S)NN`, the call was inactive.

Regarding `CCc1ccccc1C`, the result was inactive.

With `O=C(CCl)CCl`, the half-maximal activity concentration (AC50) is 56 µM (active).
